# Assays:
# Experiment in all cases: DAPPL (digital affinity profiling via proximity ligation, sequencing); 10 mM Tris-HCl pH 7.5, 50 mM NaCl, 1 mM DTT, 4% glycerol, room temperature, 30 min; GST-TFs on glutathione beads, 16-mer random dsDNA library, 0.1% formaldehyde crosslink after washing; high values mean tight binding
# [1] = target: T1, FLI1 (Homo sapiens, UniProt Q01543 1-452); conditions: protein: recombinant; tags: N-terminal GST; dsDNA, one strand shown
# T1 sequence: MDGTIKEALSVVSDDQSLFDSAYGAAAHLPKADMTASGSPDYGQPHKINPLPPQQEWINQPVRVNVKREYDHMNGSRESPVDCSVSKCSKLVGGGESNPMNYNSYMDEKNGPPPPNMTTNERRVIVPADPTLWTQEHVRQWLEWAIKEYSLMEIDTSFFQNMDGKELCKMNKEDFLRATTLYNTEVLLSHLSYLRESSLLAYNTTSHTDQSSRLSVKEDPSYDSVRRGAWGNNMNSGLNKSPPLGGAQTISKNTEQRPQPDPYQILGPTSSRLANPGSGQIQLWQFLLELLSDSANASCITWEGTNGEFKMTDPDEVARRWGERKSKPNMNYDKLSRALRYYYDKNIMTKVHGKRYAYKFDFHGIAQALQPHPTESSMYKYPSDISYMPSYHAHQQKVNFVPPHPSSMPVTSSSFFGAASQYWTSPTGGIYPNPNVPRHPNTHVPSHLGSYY
# Procedure, shortened: (§1)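 Binding signal is given per hexamer as its read frequency for a factor divided by its frequency in the tag-only sample. GST-fused human transcription factors were expressed in yeast, captured on glutathione beads, barcoded with DNA and pooled with that sample, then incubated with 200 nmole of a 16-mer random double-stranded DNA library in Tris/NaCl/DTT/glycerol buffer for 30 min at room temperature. The pools were then washed, crosslinked, proximity-ligated, amplified by PCR and sequenced on an Illumina NextSeq500.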
# [2] = target: T2, ELK1 (Homo sapiens, UniProt P19419 1-428); conditions: protein: recombinant; tags: N-terminal GST; dsDNA, one strand shown
# T2 sequence: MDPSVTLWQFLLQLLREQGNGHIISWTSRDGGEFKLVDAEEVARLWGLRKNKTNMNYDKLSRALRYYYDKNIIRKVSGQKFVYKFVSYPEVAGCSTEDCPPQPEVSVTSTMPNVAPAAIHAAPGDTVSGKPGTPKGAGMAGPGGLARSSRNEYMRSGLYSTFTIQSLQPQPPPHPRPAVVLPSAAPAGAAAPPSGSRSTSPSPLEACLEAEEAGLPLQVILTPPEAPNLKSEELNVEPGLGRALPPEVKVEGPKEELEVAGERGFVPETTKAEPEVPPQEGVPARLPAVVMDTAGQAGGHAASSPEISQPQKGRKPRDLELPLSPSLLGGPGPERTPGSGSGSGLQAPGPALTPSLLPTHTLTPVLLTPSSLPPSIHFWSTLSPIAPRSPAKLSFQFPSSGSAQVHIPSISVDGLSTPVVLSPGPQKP
# Procedure, shortened: as §1
# [3] = target: T3, GABPA (Homo sapiens, UniProt Q06546 1-454); conditions: protein: recombinant; tags: N-terminal GST; dsDNA, one strand shown
# T3 sequence: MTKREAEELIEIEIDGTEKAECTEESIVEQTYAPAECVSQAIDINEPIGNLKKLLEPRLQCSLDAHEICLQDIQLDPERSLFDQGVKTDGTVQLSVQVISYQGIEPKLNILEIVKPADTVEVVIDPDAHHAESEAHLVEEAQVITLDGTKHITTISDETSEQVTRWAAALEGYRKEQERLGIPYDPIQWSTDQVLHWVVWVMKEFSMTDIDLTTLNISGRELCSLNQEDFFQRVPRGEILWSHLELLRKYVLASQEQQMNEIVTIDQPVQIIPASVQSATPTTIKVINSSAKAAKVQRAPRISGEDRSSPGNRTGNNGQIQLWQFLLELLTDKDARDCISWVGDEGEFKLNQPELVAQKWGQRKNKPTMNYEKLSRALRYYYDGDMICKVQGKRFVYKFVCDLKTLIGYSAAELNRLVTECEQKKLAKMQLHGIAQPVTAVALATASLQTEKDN
# Procedure, shortened: as §1
# [4] = target: T4, ERG (Homo sapiens, UniProt P11308 1-479); conditions: protein: recombinant; tags: N-terminal GST; dsDNA, one strand shown
# T4 sequence: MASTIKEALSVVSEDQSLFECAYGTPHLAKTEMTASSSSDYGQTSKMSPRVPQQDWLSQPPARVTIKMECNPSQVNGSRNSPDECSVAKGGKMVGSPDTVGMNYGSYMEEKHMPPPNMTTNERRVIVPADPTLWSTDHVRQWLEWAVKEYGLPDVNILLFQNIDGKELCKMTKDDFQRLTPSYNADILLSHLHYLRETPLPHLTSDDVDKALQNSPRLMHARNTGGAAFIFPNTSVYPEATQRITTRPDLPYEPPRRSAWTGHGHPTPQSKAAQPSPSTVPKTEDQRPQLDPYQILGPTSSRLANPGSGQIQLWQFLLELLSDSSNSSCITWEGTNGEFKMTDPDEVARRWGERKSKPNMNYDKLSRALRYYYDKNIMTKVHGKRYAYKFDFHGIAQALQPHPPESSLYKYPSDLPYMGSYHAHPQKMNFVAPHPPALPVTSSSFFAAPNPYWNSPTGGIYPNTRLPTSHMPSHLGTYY
# Procedure, shortened: as §1
# [5] = target: ELF1 (Homo sapiens, UniProt P32519 1-619); conditions: protein: recombinant; tags: N-terminal GST; dsDNA, one strand shown
# Procedure, shortened: as §1
# [6] = target: T5, EHF (Homo sapiens, UniProt Q9NZC4 1-300); conditions: protein: recombinant; tags: N-terminal GST; dsDNA, one strand shown
# T5 sequence: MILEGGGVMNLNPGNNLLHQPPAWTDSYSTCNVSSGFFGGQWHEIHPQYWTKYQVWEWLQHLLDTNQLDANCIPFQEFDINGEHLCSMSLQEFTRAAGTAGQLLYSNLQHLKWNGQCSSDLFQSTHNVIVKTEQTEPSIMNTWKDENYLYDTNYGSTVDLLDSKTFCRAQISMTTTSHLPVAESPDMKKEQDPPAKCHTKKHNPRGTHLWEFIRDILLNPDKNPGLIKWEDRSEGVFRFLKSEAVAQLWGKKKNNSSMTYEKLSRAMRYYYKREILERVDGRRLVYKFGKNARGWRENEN
# Procedure, shortened: as §1
# [7] = target: SPI1 (Homo sapiens, UniProt P17947 1-270); conditions: protein: recombinant; tags: N-terminal GST; dsDNA, one strand shown
# Procedure, shortened: as §1
# [8] = target: SPIB (Homo sapiens, UniProt Q01892 1-262); conditions: protein: recombinant; tags: N-terminal GST; dsDNA, one strand shown
# Procedure, shortened: as §1
# [9] = target: T6, ELK3 (Homo sapiens, UniProt P41970 1-407); conditions: protein: recombinant; tags: N-terminal GST; dsDNA, one strand shown
# T6 sequence: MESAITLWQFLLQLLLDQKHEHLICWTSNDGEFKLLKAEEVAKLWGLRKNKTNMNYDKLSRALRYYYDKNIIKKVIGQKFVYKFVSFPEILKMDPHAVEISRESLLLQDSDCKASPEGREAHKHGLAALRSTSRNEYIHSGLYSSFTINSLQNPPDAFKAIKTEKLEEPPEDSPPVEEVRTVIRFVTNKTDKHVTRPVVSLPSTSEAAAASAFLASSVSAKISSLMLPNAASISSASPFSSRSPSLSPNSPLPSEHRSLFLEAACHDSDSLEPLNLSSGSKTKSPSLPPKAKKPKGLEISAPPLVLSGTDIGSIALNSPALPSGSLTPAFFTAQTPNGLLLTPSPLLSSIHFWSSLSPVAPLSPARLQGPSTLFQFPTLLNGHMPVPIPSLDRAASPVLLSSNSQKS
# Procedure, shortened: as §1
# [10] = target: T7, FEV (Homo sapiens, UniProt Q99581 1-238); conditions: protein: recombinant; tags: N-terminal GST; dsDNA, one strand shown
# T7 sequence: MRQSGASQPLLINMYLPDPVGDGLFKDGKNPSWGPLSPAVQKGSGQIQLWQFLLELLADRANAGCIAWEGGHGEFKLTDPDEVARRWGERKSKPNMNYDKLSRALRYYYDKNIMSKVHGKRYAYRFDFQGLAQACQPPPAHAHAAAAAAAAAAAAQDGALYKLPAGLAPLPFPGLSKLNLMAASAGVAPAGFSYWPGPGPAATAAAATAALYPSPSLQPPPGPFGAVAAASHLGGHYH
# Procedure, shortened: as §1
# [11] = target: ETV5 (Homo sapiens, UniProt P41161 1-510); conditions: protein: recombinant; tags: N-terminal GST; dsDNA, one strand shown
# Procedure, shortened: as §1
# [12] = target: HSF1 (Homo sapiens, UniProt Q00613 1-529); conditions: protein: recombinant; tags: N-terminal GST; chain copies: 3; dsDNA, one strand shown
# Procedure, shortened: as §1
# [13] = target: T8, SPIC (Homo sapiens, UniProt Q8N5J4 1-248); conditions: protein: recombinant; tags: N-terminal GST; dsDNA, one strand shown
# T8 sequence: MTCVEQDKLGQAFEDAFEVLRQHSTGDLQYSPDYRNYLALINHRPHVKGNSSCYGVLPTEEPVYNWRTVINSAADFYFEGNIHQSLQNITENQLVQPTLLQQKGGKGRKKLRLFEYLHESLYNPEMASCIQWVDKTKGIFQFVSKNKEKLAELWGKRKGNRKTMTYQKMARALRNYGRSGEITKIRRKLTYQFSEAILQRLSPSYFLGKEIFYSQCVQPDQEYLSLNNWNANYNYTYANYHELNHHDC
# Procedure, shortened: as §1
# [14] = target: ELF4 (Homo sapiens, UniProt Q99607 1-663); conditions: protein: recombinant; tags: N-terminal GST; dsDNA, one strand shown
# Procedure, shortened: as §1
# [15] = target: T9, ELK4 (Homo sapiens, UniProt P28324-2 1-405); conditions: protein: recombinant; tags: N-terminal GST; dsDNA, one strand shown
# T9 sequence: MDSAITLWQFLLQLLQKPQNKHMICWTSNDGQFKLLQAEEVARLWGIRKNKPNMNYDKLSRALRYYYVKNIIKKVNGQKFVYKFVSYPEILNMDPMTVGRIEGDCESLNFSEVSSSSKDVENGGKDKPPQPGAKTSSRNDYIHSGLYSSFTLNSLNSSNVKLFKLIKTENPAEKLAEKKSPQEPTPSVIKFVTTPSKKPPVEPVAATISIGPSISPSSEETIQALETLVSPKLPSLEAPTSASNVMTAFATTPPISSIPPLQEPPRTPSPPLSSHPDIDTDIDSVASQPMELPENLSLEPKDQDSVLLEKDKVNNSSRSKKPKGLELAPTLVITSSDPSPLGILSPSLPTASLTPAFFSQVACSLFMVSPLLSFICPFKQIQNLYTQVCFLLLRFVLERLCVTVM
# Procedure, shortened: as §1
# [16] = target: T10, ETV2 (Homo sapiens, UniProt O00321 1-342); conditions: protein: recombinant; tags: N-terminal GST; dsDNA, one strand shown
# T10 sequence: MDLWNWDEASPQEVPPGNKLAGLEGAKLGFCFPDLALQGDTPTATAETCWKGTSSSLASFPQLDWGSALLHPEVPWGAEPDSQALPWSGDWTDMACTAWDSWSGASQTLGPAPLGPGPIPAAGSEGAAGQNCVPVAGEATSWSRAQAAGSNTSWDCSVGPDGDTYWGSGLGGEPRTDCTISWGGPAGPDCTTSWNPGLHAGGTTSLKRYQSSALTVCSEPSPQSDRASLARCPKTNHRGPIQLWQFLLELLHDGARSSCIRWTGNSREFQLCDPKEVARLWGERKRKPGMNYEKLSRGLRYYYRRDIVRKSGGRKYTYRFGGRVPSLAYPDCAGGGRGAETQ
# Procedure, shortened: as §1
# [17] = target: T11, ELF3 (Homo sapiens, UniProt P78545 1-371); conditions: protein: recombinant; tags: N-terminal GST; dsDNA, one strand shown
# T11 sequence: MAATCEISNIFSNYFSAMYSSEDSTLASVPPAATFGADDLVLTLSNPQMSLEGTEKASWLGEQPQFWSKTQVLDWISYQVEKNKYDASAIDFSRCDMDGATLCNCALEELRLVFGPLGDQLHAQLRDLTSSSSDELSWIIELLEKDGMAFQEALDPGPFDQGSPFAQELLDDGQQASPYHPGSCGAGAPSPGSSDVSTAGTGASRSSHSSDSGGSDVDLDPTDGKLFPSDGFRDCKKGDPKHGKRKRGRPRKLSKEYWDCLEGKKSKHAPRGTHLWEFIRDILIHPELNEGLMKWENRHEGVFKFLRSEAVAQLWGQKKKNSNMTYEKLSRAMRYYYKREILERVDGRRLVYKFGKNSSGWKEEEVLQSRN
# Procedure, shortened: as §1
# [18] = target: CRX (Homo sapiens, UniProt O43186 1-299); conditions: protein: recombinant; tags: N-terminal GST; dsDNA, one strand shown
# Procedure, shortened: as §1
# [19] = target: ETV1 (Homo sapiens, UniProt P50549 1-477); conditions: protein: recombinant; tags: N-terminal GST; dsDNA, one strand shown
# Procedure, shortened: as §1
# Sequence of ETV5 (P41161 whole entry): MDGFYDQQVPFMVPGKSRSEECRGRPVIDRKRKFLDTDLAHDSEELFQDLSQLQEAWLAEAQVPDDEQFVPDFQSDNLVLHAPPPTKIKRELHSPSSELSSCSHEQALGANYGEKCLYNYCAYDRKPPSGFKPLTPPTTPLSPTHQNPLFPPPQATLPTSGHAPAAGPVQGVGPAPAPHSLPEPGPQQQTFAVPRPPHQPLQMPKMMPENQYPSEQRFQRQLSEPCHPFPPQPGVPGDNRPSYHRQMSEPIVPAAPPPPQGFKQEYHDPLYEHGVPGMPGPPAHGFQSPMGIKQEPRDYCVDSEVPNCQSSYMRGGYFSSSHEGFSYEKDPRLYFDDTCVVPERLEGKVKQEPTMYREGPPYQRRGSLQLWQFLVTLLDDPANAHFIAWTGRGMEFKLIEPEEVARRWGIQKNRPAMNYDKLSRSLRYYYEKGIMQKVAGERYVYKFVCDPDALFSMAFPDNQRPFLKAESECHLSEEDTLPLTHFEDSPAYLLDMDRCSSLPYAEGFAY
# Sequence of CRX (O43186 whole entry): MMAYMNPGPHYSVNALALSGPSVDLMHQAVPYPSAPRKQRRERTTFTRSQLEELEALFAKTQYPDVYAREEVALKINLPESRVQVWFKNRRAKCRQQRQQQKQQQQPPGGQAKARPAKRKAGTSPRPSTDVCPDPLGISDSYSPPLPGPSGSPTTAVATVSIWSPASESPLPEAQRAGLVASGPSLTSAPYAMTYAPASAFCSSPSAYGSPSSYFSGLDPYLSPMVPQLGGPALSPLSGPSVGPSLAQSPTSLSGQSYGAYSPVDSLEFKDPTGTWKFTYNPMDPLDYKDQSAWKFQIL
# Sequence of ELF4 (Q99607 whole entry): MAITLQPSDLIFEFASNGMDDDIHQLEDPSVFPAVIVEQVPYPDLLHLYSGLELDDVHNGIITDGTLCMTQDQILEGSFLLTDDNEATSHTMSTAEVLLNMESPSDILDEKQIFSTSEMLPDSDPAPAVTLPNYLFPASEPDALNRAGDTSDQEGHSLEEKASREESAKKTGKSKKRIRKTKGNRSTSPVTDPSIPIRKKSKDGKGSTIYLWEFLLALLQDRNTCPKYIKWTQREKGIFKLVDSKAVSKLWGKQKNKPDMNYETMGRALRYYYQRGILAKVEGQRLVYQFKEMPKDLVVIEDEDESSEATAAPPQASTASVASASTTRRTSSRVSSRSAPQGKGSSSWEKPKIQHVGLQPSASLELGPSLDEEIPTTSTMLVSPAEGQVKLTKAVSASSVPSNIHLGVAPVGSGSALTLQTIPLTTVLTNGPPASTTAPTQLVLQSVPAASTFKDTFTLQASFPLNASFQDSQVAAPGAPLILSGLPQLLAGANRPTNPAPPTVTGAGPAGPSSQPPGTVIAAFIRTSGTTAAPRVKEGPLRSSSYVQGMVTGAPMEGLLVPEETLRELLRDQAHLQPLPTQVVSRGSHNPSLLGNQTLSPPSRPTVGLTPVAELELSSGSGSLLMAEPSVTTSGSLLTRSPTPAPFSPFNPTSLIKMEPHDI
# Sequence of HSF1 (Q00613 whole entry): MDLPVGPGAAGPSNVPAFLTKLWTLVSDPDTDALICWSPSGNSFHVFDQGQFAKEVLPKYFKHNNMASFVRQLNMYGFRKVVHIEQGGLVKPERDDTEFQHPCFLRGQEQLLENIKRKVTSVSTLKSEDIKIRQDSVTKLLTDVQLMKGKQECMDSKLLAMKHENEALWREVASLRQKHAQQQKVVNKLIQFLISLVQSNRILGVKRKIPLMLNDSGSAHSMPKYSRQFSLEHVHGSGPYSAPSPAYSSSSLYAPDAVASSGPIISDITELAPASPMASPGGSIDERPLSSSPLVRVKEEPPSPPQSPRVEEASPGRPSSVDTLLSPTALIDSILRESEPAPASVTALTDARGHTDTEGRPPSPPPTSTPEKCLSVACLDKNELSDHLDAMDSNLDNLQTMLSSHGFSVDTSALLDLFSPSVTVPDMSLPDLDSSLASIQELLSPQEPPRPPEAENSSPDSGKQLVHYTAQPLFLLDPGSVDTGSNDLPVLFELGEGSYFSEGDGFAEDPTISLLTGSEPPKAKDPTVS
# Sequence of SPIB (Q01892 whole entry): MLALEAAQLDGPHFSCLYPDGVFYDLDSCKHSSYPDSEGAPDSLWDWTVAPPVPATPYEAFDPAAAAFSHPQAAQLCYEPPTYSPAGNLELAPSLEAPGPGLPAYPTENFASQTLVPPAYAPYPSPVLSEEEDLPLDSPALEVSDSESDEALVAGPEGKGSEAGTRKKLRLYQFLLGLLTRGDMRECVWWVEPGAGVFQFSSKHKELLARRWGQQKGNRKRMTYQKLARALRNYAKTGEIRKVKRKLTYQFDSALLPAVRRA
# Sequence of ELF1 (P32519 whole entry): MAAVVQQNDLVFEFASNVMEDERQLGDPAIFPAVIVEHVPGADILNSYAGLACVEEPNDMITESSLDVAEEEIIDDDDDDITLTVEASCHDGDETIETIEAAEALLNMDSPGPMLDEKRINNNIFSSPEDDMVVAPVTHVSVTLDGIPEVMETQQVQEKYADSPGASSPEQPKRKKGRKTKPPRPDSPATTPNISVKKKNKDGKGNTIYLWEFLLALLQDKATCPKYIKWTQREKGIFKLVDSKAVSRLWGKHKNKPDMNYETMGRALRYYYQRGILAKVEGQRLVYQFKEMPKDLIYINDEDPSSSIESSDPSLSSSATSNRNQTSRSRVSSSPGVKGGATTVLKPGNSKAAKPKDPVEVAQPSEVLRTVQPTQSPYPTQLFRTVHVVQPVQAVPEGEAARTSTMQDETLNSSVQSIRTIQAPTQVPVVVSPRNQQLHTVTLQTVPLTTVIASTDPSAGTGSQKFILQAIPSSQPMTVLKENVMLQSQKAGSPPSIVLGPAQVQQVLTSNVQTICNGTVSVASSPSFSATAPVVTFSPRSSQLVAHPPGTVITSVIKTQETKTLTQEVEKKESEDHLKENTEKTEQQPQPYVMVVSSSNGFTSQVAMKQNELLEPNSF
# Sequence of ETV1 (P50549 whole entry): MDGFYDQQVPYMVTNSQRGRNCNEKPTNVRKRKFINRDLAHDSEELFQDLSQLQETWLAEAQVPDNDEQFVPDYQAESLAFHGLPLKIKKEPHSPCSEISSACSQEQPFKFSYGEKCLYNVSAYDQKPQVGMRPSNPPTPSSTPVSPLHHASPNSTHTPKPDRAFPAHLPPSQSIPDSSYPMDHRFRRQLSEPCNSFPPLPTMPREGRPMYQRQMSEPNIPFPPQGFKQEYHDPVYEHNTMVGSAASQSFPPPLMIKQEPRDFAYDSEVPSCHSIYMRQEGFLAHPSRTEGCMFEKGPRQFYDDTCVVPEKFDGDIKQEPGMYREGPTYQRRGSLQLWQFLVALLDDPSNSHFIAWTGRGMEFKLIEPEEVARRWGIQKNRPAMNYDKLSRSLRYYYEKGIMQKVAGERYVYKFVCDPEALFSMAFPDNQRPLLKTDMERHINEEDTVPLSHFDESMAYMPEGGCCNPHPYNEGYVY
sequence,measurement,setting,value
CTTCGT,binding signal,[1],"1.34 fold enrichment (6-mer frequency, TF over GST control)"
same,binding signal,[2],"1.45 fold enrichment (6-mer frequency, TF over GST control)"
same,binding signal,[3],"1.38 fold enrichment (6-mer frequency, TF over GST control)"
same,binding signal,[4],"1.3 fold enrichment (6-mer frequency, TF over GST control)"
same,binding signal,[5],"1.3 fold enrichment (6-mer frequency, TF over GST control)"
same,binding signal,[6],"1.36 fold enrichment (6-mer frequency, TF over GST control)"
same,binding signal,[7],"1.39 fold enrichment (6-mer frequency, TF over GST control)"
same,binding signal,[8],"1.32 fold enrichment (6-mer frequency, TF over GST control)"
same,binding signal,[9],"1.4 fold enrichment (6-mer frequency, TF over GST control)"
same,binding signal,[10],"1.33 fold enrichment (6-mer frequency, TF over GST control)"
same,binding signal,[11],"1.33 fold enrichment (6-mer frequency, TF over GST control)"
same,binding signal,[12],"1.31 fold enrichment (6-mer frequency, TF over GST control)"
same,binding signal,[13],"1.4 fold enrichment (6-mer frequency, TF over GST control)"
same,binding signal,[14],"1.29 fold enrichment (6-mer frequency, TF over GST control)"
same,binding signal,[15],"1.39 fold enrichment (6-mer frequency, TF over GST control)"
same,binding signal,[16],"1.41 fold enrichment (6-mer frequency, TF over GST control)"
same,binding signal,[17],"1.41 fold enrichment (6-mer frequency, TF over GST control)"
same,binding signal,[18],"1.22 fold enrichment (6-mer frequency, TF over GST control)"
same,binding signal,[19],"1.32 fold enrichment (6-mer frequency, TF over GST control)"

# Source: PMC7862700, “An all-to-all approach to the identification of sequence-specific readers for epigenetic DNA modifications on cytosine”
